Screens (PubChem BioAssay)
Hits are enriched below; roughly 5.5% of the tested compounds scored in any of these assays.
Six1-Eya2 blk – inhibitors of human Six1/Eya2 interaction; Q15475+O00167; AlphaScreen GST-Six1/His-Eya2 binding, biochemical; stronger effect = lower value; activity change, % (no concentration beside the values); 0.56% of 360,000 active; in the data active = activity change below about -65%; inconclusive = mostly about -30% to -63%; also: % is scaled to controls: 0 for no effect and ±100 for the full control effect
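GST-Six1 + His-Eya2 (5X stock: 250/500 nM); Tris pH 8.0, 300 mM NaCl, 0.05% BSA, 0.02% Tween 20; GSH donor/Ni acceptor beads; 1 h 37 °C dark; AlphaScreen readout.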
Gal4-VP16 FLuc – Gal4-VP16 reporter inhibition counter-screen | Potency, µM (series often up to 53.6 µM), inactives show top-dose activity, negative = inhibition, most hits filed as inhibitors | Drosophila S2 Gal4-VP16 UAS-luciferase, luminescence, 20 h | 3.5% of 310,000 active;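 also: Gal4-VP16 expression switched on by copper sulfate through the metallothionein promoter; potency is read from the fitted curve at half-maximal effect; % is scaled to controls: 0 for no effect and ±100 for the full control effect; nearly all actives have a fitted effect of over 50% in size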
CBFb-RUNX1 inh – inhibitors of human CBF-beta and RUNX1 interaction; AlphaScreen CBFb-His/RUNX1-biotin binding, biochemical; Potency, µM (series often up to 59.8 µM), inactives show top-dose activity, negative = inhibition, hits mostly inhibitors; 230,000 tested, under 10 active; Q01196+Q13951; also: % of control where 0% means no effect
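His-tagged CBF-beta and biotinylated RUNX1 (30 nM each) were premixed 20 min at room temperature, exposed to compound for 15 min, then given nickel-chelate and streptavidin AlphaScreen beads (50 ng each). After 90 min, AlphaScreen signal was read.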
MBNL1-CUG inh – blocks human MBNL1 binding to CUG repeat RNA. AID 2675. 0.036% of 280,000 active. TR-FRET MBNL1-His/biotin-(CUG)12 binding, 665/545 ratio. Q9NR56. Potency, µM (doses to about 57.5 µM), for inactives: top-dose activity change, negative = inhibition, usual class: inhibitors; active = well fitted inhibition curve with a large enough effect in the signal ratio, with a control signal flat, not every such curve was filed as active; inconclusive = small, poorly fitted or top-dose-only effect, or effect the other way, or a change in a side signal; inactive = no such curve, though single readings can be large or run the other way; the % refers to the signal ratio; also: potency is read from the fitted curve at half-maximal effect; % is scaled to controls: 0 for no effect and ±100 for the full control effect
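Compounds (final 92 nM to 58 uM) are added to His-tagged MBNL1 and biotin-(CUG)12, then terbium anti-His antibody and streptavidin-XL665 (5 nM final). After 60 min at room temperature, the 665/545 nm ratio is read.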
RORgamma inh – ROR gamma (mouse) transcription inhibition; Potency, µM (doses to about 53.6 µM), for inactives: at the top dose activity change, negative = inhibition, hits mostly inhibitors; AID 2551; 5.4% of 310,000 active; Drosophila S2 Gal4-RORgamma UAS-luciferase reporter, 20 h; also: potency is read from the fitted curve at half-maximal effect; % is scaled to controls: 0 for no effect and ±100 for the full control effect; nearly all actives have a fitted effect of over 60% in size
Target sequence (P51450 whole entry, looked up, the tested form may be a part): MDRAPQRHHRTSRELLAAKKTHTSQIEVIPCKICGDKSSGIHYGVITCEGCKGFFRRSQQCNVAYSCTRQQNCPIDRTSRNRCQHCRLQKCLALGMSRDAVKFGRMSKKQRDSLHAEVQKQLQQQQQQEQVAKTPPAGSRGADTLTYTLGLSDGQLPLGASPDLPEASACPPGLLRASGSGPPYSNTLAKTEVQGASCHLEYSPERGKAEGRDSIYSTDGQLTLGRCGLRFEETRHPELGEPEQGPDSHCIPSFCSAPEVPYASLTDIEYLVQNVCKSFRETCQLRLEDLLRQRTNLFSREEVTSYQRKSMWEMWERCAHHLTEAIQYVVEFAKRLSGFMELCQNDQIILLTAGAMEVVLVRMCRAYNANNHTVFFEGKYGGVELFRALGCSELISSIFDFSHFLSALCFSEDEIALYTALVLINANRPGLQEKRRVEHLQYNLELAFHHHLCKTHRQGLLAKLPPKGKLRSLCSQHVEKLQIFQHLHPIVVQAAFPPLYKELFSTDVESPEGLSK
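Drosophila S2 cells stably expressing Gal4-DBD/mouse RORγ fusion under metallothionein promoter plus UAS-luciferase; compound 1 h, then 700 uM CuSO4 induction for 20 h at ambient temperature; inhibition read as reduced luminescence.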
CtBP-E1A inh – inhibitors of CtBP/E1A interaction | activity change, % (no concentration beside the values) | 0.49% of 340,000 active | AlphaScreen GST-E1A/His-CtBP binding, 1536-well; stronger effect = lower value; in the data active = activity change below about -65%; inconclusive = mostly about -30% to -63%; also: % is scaled to controls: 0 for no effect and ±100 for the full control effect
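Steps: dispense buffer (Tris pH 8.0, NaCl 300 mM, TCEP 1 mM, BSA, Tween 20); add 5X protein mix (GST-E1A, His-CtBP, 125 nM each); pin 23 nL compound; 2 h at 37 °C, dark; add 5X beads (50 ug/mL); 1 h; read.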
* hit, by the source's call; ? = inconclusive; / = no result given; [ ] = another dose, or the depositor's remark. Unless noted, calls follow the shape of the dose curve; as a rule, active = well fitted curve in the direction sought with a large enough effect; inconclusive = small, poorly fitted or top-dose-only effect, or another doubt; inactive = no such curve, though single readings can be large; an effect the other way counts as inactive or inconclusive.

SMILES | Six1-Eya2 blk | Gal4-VP16 FLuc | CBFb-RUNX1 inh | MBNL1-CUG inh | RORgamma inh | CtBP-E1A inh
O=C(Nc1ccc(O)c2c(=O)cc(-c3ccccc3Cl)oc12)c1cc(Cl)cc(Cl)c1 | / | -6% | -7% | / | 1% | /
CC1(C)CC(=O)C2=C(C1)Nc1ccccc1S2 | -4 | -5% | -9% | ? | 29% | -8
O=C(NNC(=O)c1cccnc1SCc1cccc([N+](=O)[O-])c1)c1ccc(F)cc1 | -4 | ? | -2% | 14% | ? | -3
O=C(c1cnccn1)N1CCC[C@@]2(CCN(Cc3ccccc3)C2)C1 | / | -8% | / | / | 0% | /
N#Cc1ccc(NC(=O)Cn2cnc(S(=O)(=O)N3CCc4ccccc43)c2)cc1 | -2 | 5% | / | -2% | 18% | -2
Fc1cccc(/C=C2\CCCC3=C2NC(=S)NC3c2cccc(F)c2)c1 (configuration not stated) | -9 | 3.5µM* | ? | / | 2.8µM* | /
COc1cc(N=c2ssnc2Cl)cc(OC)c1 | -4 | 7.1µM* | -11% | 6% | 4µM* | -1
Cc1ccn(Cc2n[nH]c(=S)n2Cc2ccccc2)n1 | 12 | -10% | -1% | -1% | -40% | 2
N#Cc1ccccc1OCC(=O)Nc1ccc2c(c1)OCO2 | -7 | / | / | / | / | -3
COc1ccccc1Cn1c(=S)[nH]c2cc(C(=O)NCC3CCCO3)ccc2c1=O (configuration not stated) | 13 | ? | 4% | 18% | 13µM* | 3
Cc1cccc(-c2noc(CCC(=O)Nc3ccc(C(N)=O)cc3)n2)c1 | 0 | -6% | 0% | -3% | -7% | 9
COc1cc(SC)ccc1C(=O)Nc1ccc(Cl)cn1 | -7 | 8.9µM* | 6% | 9% | 7.9µM* | -25
Fc1ccc(Nc2cccc3nccnc23)cc1 | -18 | ? | -19% | ? | 0% | -19
O=C(N=Nc1c(O)[nH]c2ccccc12)c1ccc(CN2CCOCC2)cc1 | -6 | -8% | -1% | ? | -3% | 3
Cc1onc(C(=O)Nc2c(C)n(C)n(-c3ccccc3)c2=O)c1[N+](=O)[O-] | -6 | -25% | ? | ? | 9% | -11
N#C/C(=C(/O)c1ccc([N+](=O)[O-])o1)c1nc2ccccc2[nH]1 | 1 | -9% | 12% | ? | 3% | /
CCCn1c(CCc2ccccc2)n[nH]c1=S | 17 | 18µM* | 4% | 11% | 7.1µM* | 0
C=CCN1C(c2cccc(C(F)(F)F)c2)=CS/C1=C(\C#N)c1nnc(N2CCOCC2)n1-c1ccccc1 | -13 | / | / | / | / | 3
CCCCSCCCNC(=S)Nc1ccccc1C | 1 | ? | -9% | -1% | 2.5µM* | -5
COC(=O)CCCC[C@@H]1SC[C@@H]2NC(=O)N[C@@H]21 | / | 8% | / | / | 7% | /
CCOC(=O)Cc1cc(=O)n2[nH]cc(-c3cccc(Br)c3)c2n1 | -10 | ? | -5% | 2% | 13µM* | -1
Cc1ccc(/C=N/Nc2nc(Cl)c(Cl)cc2Cl)s1 | -3 | ? | 3% | -1% | 11µM* | -3
CC/C(C)=N/NC(=S)NCc1ccco1 | 0 | ? | -13% | 10% | 10µM* | -2
CC(=O)N(C)c1ccc(N=Cc2c(O)ccc3ccccc23)cc1 | -2 | ? | / | ? | 11µM* | 9
Cc1cc(C)nc(SCc2cn3c(C)cccc3n2)n1 | -10 | 1% | 8% | -5% | ? | 1
Cc1cc(C)cc(-n2c(C)cc(/C=N/NC(=O)c3cccc([N+](=O)[O-])c3C)c2C)c1 | -24 | 4.5µM* | -23% | 2% | 2.8µM* | -18
